In the library only some 2.2% were active in any assay of this set; here they are far more common.
IEC-6 tox-1: counter-screen for KLF5 inhibitors: cytotoxicity in IEC-6 cells | IEC-6 cytotoxicity, luminescence viability | inhibition, % at 5 µM | hit rate 0.78% among 290,000 | AID 1825
Ba/F3 V617F tox: reduce viability of Ba/F3 cells dependent on JAK2V617F. Ba/F3 EpoR-JAK2V617F viability, ATP luminescence. inhibition, % at 5.6 µM. hit rate 1.1% among 220,000;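 active means inhibition above the campaign mean plus 3 SD over all tested compounds, cut at about 24% in these data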;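 further: cytokine-independent growth of Ba/F3 cells driven by EpoR plus mutant JAK2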
KLF5 inh: inhibitors of KLF5 expression. DLD-1 KLF5 promoter-luciferase reporter, luminescence. inhibition, % at 5 µM. hit rate 0.23% among 290,000;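 active means inhibition above a per-plate limit of that plate's mean compound inhibition plus 3 SD, cut at about 60% in these data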;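 further: higher means less KLF5 promoter-driven luciferase light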
BaF3 parental: reduces parental Ba/F3 cell viability, JAK2V617F counter-screen; hit rate 1.1% among 220,000; CellTiter-Glo ATP luminescence; inhibition, % at 5.6 µM;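 active means inhibition above a per-campaign cutoff, the mean inhibition of all tested compounds plus 3 SD, cut at about 27% in these data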
APP 5UTR inh: APP translation inhibition. SH-SY5Y APP 5'UTR-luciferase reporter, luminescence. inhibition, % at 2 µM. hit rate 0.82% among 190,000. AID 1285;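 active means inhibition above a set limit, derived from the sample mean plus 3 SD, cut at about 45% in these data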
aSyn UTR inh: 5' untranslated region of α-synuclein, MLPCN primary screen. alpha-synuclein 5'UTR reporter, inhibitor activity. inhibition, % (tested at 7.5 µM). hit rate 0.82% among 300,000; in the data active means inhibition above about 60%;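 further: H4 neuroglioblastoma cells stably carrying SNCA 5'UTR luciferase fusion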
KLF5 confirm: confirmation of KLF5 inhibitors; DLD-1 KLF5 promoter firefly luciferase reporter, luminescence; inhibition, % at 4 µM; AID 1834; shares compounds with KLF5 inh; hit rate 79% among 610;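 active means inhibition above a set limit taken from the earlier primary screen, cut at about 63% in these data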
IEC-6 tox-2: counter-screen for KLF5 inhibitors: cytotoxicity in rat IEC-6 cells. hit rate 56% among 610. inhibition, % at 4 µM. IEC-6 rat intestinal cells, viability luminescence. shares compounds with KLF5 inh; in the data active means inhibition above about 23%;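 further: cells exposed to compounds for 48 hours before viability read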
IEC-6 tox confirm: confirmation of cytotoxic compounds in rat IEC-6 intestinal epithelial cells; shares compounds with IEC-6 tox-1; IEC-6 rat intestinal epithelial viability, luminescence; inhibition, % at 5 µM; hit rate 63% among 1,900
Large screens that a line does not name were inactive (follow-up assays come after a bar, where shown). Unless noted, no stated cut-off is given here; in the data, active means inhibition above about 22%; inactive means the rest.

Cc1c(S(=O)(=O)N2CCCCC2)c(=O)n(C)c(=O)n1C	none (no result: IEC-6 tox-1, Ba/F3 V617F tox, KLF5 inh, BaF3 parental, APP 5UTR inh)
CN(N=Nc1cccc([N+](=O)[O-])c1)c1cccc([N+](=O)[O-])c1	none
CN1Cc2cc(C(=O)c3cc(Cl)cc(CSc4ncccn4)c3O)cnc2NC1=O	IEC-6 tox-1 73, Ba/F3 V617F tox 71, KLF5 inh 75, BaF3 parental 75, APP 5UTR inh 96, aSyn UTR inh 79 | KLF5 confirm 85 | IEC-6 tox-2 59 | IEC-6 tox confirm 66
O=C(CCCOc1ccc(Cl)cc1)N1CCCCC1	none
COc1cc(-c2noc(C)c2-c2ccc(N(C)C)nc2)cc(OC)c1OC	IEC-6 tox-1 93, KLF5 inh 76 (no result: Ba/F3 V617F tox, BaF3 parental, APP 5UTR inh) | KLF5 confirm 85 | IEC-6 tox-2 82 | IEC-6 tox confirm 59
O=C(N/N=C(\c1ccccc1)c1cccnc1)c1cccc(F)c1	IEC-6 tox-1 100, KLF5 inh 68, aSyn UTR inh 80 (no result: Ba/F3 V617F tox, BaF3 parental, APP 5UTR inh) | KLF5 confirm 84 | IEC-6 tox-2 75 | IEC-6 tox confirm 80
CCOC(=O)N1CCN(C(=O)CSc2ccc3nnc(-c4ccccn4)n3n2)CC1	none
NS(=O)(=O)c1ccc(N=Nc2ccc(O)c3ncccc23)cc1	IEC-6 tox-1 46, KLF5 inh 80, aSyn UTR inh 64 (no result: Ba/F3 V617F tox, BaF3 parental, APP 5UTR inh) | KLF5 confirm 74 | IEC-6 tox-2 inactive | IEC-6 tox confirm inactive
COc1cc(-c2nnc3n2N=C(c2ccccc2)CS3)cc(OC)c1OC	IEC-6 tox-1 77, Ba/F3 V617F tox 74, KLF5 inh 79, BaF3 parental 81, APP 5UTR inh 94, aSyn UTR inh 63 | KLF5 confirm 73 | IEC-6 tox-2 69 | IEC-6 tox confirm 67
CCOCCOC(=O)c1[nH]c2c(c1C)C(=O)CC(c1ccccc1)C2 (centres undefined)	IEC-6 tox-1 91, KLF5 inh 78 (no result: Ba/F3 V617F tox, BaF3 parental, APP 5UTR inh) | KLF5 confirm 87 | IEC-6 tox-2 66 | IEC-6 tox confirm 76
COc1ccc(NS(=O)(=O)c2cc(C)ccc2NC(=O)c2cc(C)oc2C)cc1	IEC-6 tox-1 82, Ba/F3 V617F tox 75, KLF5 inh 62, BaF3 parental 79, APP 5UTR inh 95, aSyn UTR inh 103 | KLF5 confirm 81 | IEC-6 tox-2 62 | IEC-6 tox confirm 62
COCCOC(=O)c1[nH]c2c(c1C)C(=O)CC(c1cccs1)C2 (centres undefined)	IEC-6 tox-1 79, Ba/F3 V617F tox 74, KLF5 inh 71, BaF3 parental 75, APP 5UTR inh 85, aSyn UTR inh 64 | KLF5 confirm 73 | IEC-6 tox-2 59 | IEC-6 tox confirm 55
CCCCCOC(=O)c1[nH]c2c(c1C)C(=O)CC(c1ccco1)C2 (centres undefined)	IEC-6 tox-1 94, Ba/F3 V617F tox 95, KLF5 inh 79, BaF3 parental 95, APP 5UTR inh 95 | KLF5 confirm 88 | IEC-6 tox-2 77 | IEC-6 tox confirm 79
COc1ccc(NC(=O)N2CCN(c3ccc([N+](=O)[O-])cc3)CC2)cc1OC	none
COc1ccc2c(c1)sc(N)[n+]2Cc1cc(C)cc2cccnc12	IEC-6 tox-1 80, Ba/F3 V617F tox 82, KLF5 inh 69, BaF3 parental 79, APP 5UTR inh 95, aSyn UTR inh 114 | KLF5 confirm 73 | IEC-6 tox-2 61 | IEC-6 tox confirm 63
CC(=O)NNC(=O)c1[nH]c2ccc(Cl)cc2c1-c1ccccc1	none (no result: APP 5UTR inh)
CCN1CCC(N2CCN(c3ccccc3OC)CC2)CC1	none (no result: Ba/F3 V617F tox, BaF3 parental, APP 5UTR inh)
Cc1nn(-c2ccccc2)c(C)c1/C=N/NC(=O)c1cc(-c2ccccc2)n[nH]1	IEC-6 tox-1 77, Ba/F3 V617F tox 71, KLF5 inh 63, BaF3 parental 78, APP 5UTR inh 95, aSyn UTR inh 82 | KLF5 confirm 84 | IEC-6 tox-2 65 | IEC-6 tox confirm 58
CCOc1cc(C#N)c(NC(=O)c2cccnc2)cc1OCC	IEC-6 tox-1 82, Ba/F3 V617F tox 84, KLF5 inh 73, BaF3 parental 77, APP 5UTR inh 89 | KLF5 confirm 79 | IEC-6 tox-2 50 | IEC-6 tox confirm 56
CCOC(=O)CN1C(=O)/C(=C/c2c(F)cccc2Cl)Oc2ccccc21	none (no result: Ba/F3 V617F tox, BaF3 parental, APP 5UTR inh)
Cc1cc(=O)oc2cc(NC(=O)c3ccccc3Cl)ccc12	none (no result: Ba/F3 V617F tox, BaF3 parental, APP 5UTR inh)
COc1cccc(NC(=O)NC2(C(=O)N3CCN(C)CC3)CCCCC2)c1	none (no result: Ba/F3 V617F tox, BaF3 parental, APP 5UTR inh)
Cc1cnc(NC(=O)CCCc2nc3ccccc3s2)s1	none
COc1ccc(C2C(O)C(c3c[nH]c4ccccc34)=NN2C(=O)CCl)cc1 (centres undefined)	IEC-6 tox-1 102, KLF5 inh 102, aSyn UTR inh 108 (no result: Ba/F3 V617F tox, BaF3 parental, APP 5UTR inh) | KLF5 confirm 99 | IEC-6 tox-2 101 | IEC-6 tox confirm 100
Cc1ccc(O)c(C(=O)c2cnc3c(c2)CN(C)C(=O)N3)c1	none
CCOc1ccc(NC(=S)N(CC)Cc2ccccc2)cc1	none
CCOc1ccc(N(CC(=O)Nc2ccccc2OCC)S(=O)(=O)c2c(C)noc2C)cc1	IEC-6 tox-1 90, KLF5 inh 75, aSyn UTR inh 95 (no result: Ba/F3 V617F tox, BaF3 parental, APP 5UTR inh) | KLF5 confirm 79 | IEC-6 tox-2 59 | IEC-6 tox confirm 54
NNC(=O)c1[nH]c2ccccc2c1-c1ccccc1	IEC-6 tox-1 95, KLF5 inh 82, aSyn UTR inh 96 (no result: Ba/F3 V617F tox, BaF3 parental, APP 5UTR inh) | KLF5 confirm inactive | IEC-6 tox-2 inactive | IEC-6 tox confirm inactive
CCC1(c2ccccc2)NC(=O)N(CC(=O)NC2(C#N)CCCCC2)C1=O (centres undefined)	none (no result: IEC-6 tox-1, Ba/F3 V617F tox, KLF5 inh, BaF3 parental, APP 5UTR inh)
COc1ccc2c(c1)C=C([C@@H]1C[C@H]3CN(c4ccccc4)C(=O)[C@]34CCCN14)CO2	IEC-6 tox-1 87, Ba/F3 V617F tox 99, KLF5 inh 75, BaF3 parental 101 | KLF5 confirm inactive | IEC-6 tox-2 inactive | IEC-6 tox confirm inactive
COC(=O)c1c(NC(=S)NN2CCN(C)CC2)sc2c1CCC(C)C2 (centres undefined)	none
COC(=O)c1[nH]c2c(c1C)C(=O)CC(c1cccc(OC)c1)C2 (centres undefined)	IEC-6 tox-1 86, KLF5 inh 78 (no result: Ba/F3 V617F tox, BaF3 parental, APP 5UTR inh) | KLF5 confirm 89 | IEC-6 tox-2 64 | IEC-6 tox confirm 62
Cc1c(/C=N\NC(=O)C2COc3ccccc3O2)c2ccccc2n1C (centres undefined)	IEC-6 tox-1 80, Ba/F3 V617F tox 78, KLF5 inh 74, BaF3 parental 76, APP 5UTR inh 91, aSyn UTR inh 102 | KLF5 confirm 82 | IEC-6 tox-2 75 | IEC-6 tox confirm 61
CSc1ccc(S(=O)(=O)NCC(=O)OCC(=O)N2CCCC2=O)cc1[N+](=O)[O-]	none (no result: IEC-6 tox-1, Ba/F3 V617F tox, KLF5 inh, BaF3 parental, APP 5UTR inh)
CC(C)(C)c1ccc(/C=N/N2CCN(c3ccccn3)CC2)cc1	none (no result: APP 5UTR inh)

Assay outcomes (PubChem)
